Shown is part of a subset that was picked to be rich in hits.
mHTT-CaM PPI inh: mutant huntingtin-calmodulin interaction inhibitors – biochemical, AlphaScreen, primary screen. AID 1671202, 2021. 3.6% of 190,000 active. AlphaScreen His-mHTT/GST-CaM binding, luminescence. inhibition, % at 15 µM;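 further: 0% = both proteins with DMSO and 100% = one protein alone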
Pf apPOL inh: Pf-apPOL inhibitors, biochemical, fluorescence | inhibition, % at 10 µM | Recombinant Pf-apPOL, molecular beacon fluorescence, 1.5 h | 0.25% of 210,000 active
Numbers without * were called inactive; / = not tested or not shown; ! = not confirmed by another sample. No stated cut-off is given here; in the data, active means inhibition above about 50%; inactive means the rest.

SMILES	mHTT-CaM PPI inh	Pf apPOL inh
Cc1cccc(-n2cnc3cc(C(=O)NC4CCCC4)ccc32)c1	10	4
COc1cccc2ccc(C3C(=O)c4ccccc4C3=O)nc12	2	-4
CN(C)CCCN1C(=O)C(=O)C(=C(O)c2ccccc2)C1c1ccc([N+](=O)[O-])cc1 (centres undefined)	2	-3
O=C1c2cccc(N3CCOCC3)c2C(=O)c2cccc(Cl)c21	84*	-71
COc1cccc(C2=CC(c3cc(OC)ccc3OC)n3ncnc3N2)c1 (centres undefined)	14	14
CCC/C=C/c1ccc(CN2C(C(C)C)C(=O)N(Cc3cn(Cc4ccco4)nn3)CCS2(=O)=O)cc1 (centres undefined)	57*	-1
COc1ccc(C2C3=C(CCCC3=O)Nc3nc(-c4cccc(C)c4)nn32)cc1OC (centres undefined)	86*	-2
O=C1CCCC2=C1C(c1ccc3c(c1)OCO3)n1nc(-c3cccc(Cl)c3)nc1N2 (centres undefined)	19	-2
CN(CC(=O)NCC1CCCO1)S(=O)(=O)c1ccc(Cl)cc1 (centres undefined)	-4	3
NC1=NC(=O)C2(COC(c3ccc([N+](=O)[O-])cc3)OC2)S1 (centres undefined)	0	-5
COc1cccc(N2CCN3c4ccccc4CC(C(=O)NC(C)C)C3C2)c1 (centres undefined)	32	-2
COc1ccc(C(C#N)N2N=C(C)CC2c2ccccc2)cc1OC (centres undefined)	5	5
Cc1cc(Nc2ccc(N(C)C)cc2)c2cc(Cl)ccc2n1	73*	-6
Cc1ccnc(NC(c2cc(C)ccc2O)c2ccc3cccnc3c2O)c1 (centres undefined)	99*	-7
Cc1ccc(C)c(C2=NN(C(=O)CN3CCOCC3)C(c3ccc(Cl)cc3)C2)c1 (centres undefined)	49	-4
Cn1c(C(=O)Nc2ccc3c(c2)OCO3)cc2c1CCN(Cc1cccc(F)c1)C2	52*	0
O=C(Nc1cccc(F)c1)Nc1ccc2nncn2c1	-7	6
N#CC(=Cc1sccc1Oc1ccccc1)S(=O)(=O)c1ccc(C(F)(F)F)cn1	/	-1
COc1ccc(/C=C2/SC(N3CCC(C)CC3)=NC2=O)c(OC)c1	58*	-4
COc1ccc(CCNc2ccc(C)cc2)cc1	71*	-4
Cc1cccc(Oc2cc(NC(=O)Cn3cnc([N+](=O)[O-])n3)cc([N+](=O)[O-])c2)c1	57*	4
CSC1=N/C(=C/c2ccc(Br)cc2)C(=O)S1	7	6
Cc1ccc(-c2nc3ccccc3s2)cc1NC(=O)c1ncn[nH]1	98*	-4
Cc1c(Cl)cccc1NC(=O)Cn1[nH]c2c(cnc3ccc(F)cc32)c1=O	58*	2
O=C(Nc1ccc(S(=O)(=O)Nc2cccc([N+](=O)[O-])c2)cc1)c1ccccc1Cl	10	2
SMILES	mHTT-CaM PPI inh	Pf apPOL inh
C=CCN(c1ccccc1)S(=O)(=O)c1ccc2[nH]cc(C(=O)NCCOC)c(=O)c2c1	50*	-10
CCOCCCNC(=O)c1c[nH]c2ccc(S(=O)(=O)N(C)c3ccc(Cl)cc3)cc2c1=O	24	-11
Nc1nccc(-c2ccc(C(F)(F)F)cc2)n1	-5	/
O=C(c1cccc(F)c1)N1CCCC2(C1)Nc1ccccc1NC2=NC1CCCC1 (centres undefined)	18	-4
O=C(CSc1cn(Cc2ccccc2Cl)c2ccccc12)Nc1ccc2c(c1)OCO2	34	-7
O=C1c2ccccc2C(=O)c2c1oc1c3c(ccc21)OCN(Cc1ccco1)C3	93*	-5
O=c1[nH]c2ccc(Br)cc2c(-c2ccccc2)c1CN1CCCCC1	100*	-3
CC(C(=O)NC1CCCC1)C1CCN(S(=O)(=O)c2ccc(Cl)s2)CC1 (centres undefined)	-3	-1
Cc1ccc(C(=O)Nc2c3c(nn2C(C)(C)C)CS(=O)(=O)C3)cc1	3	88*
O=C(NC1CCCCC1)C1CCCN(C(=O)c2cccc(Cl)c2)C1 (centres undefined)	26	-5
c1csc(-c2nc(-c3ccc4c(c3)ncn4CCN3CCCC3)no2)c1	22	20
CCCN1CCN(c2ncc3c(n2)CCN(Cc2cccc(C)c2)C3)CC1	13	-7
CC1(C)CC(=O)C2=C(C1)Nc1ccccc1NC2c1ccccc1 (centres undefined)	-2	1
COc1ccc(C2N(c3ccc(Cl)cc3)C(=O)C3CCCN32)cc1 (centres undefined)	-6	-3
Cn1nc(NC(=O)c2ccc(F)cc2Cl)c2c1NC(=O)CC2c1ccco1 (centres undefined)	-10	-4
CCOc1ccc(NC(=O)N2CCc3[nH]cnc3C2c2ccccn2)cc1 (centres undefined)	94*	-7
Cn1cc(-c2ccncc2)cc1C(=O)NCc1ccc(F)cc1F	12	0
C=CCc1cc(/C=C2/C(=O)N(c3ccccc3)N=C2C)cc(OCC)c1O	49	8
O=C(CNC1=NCCC1)c1ccc(Br)cc1	0	1
CSc1nnc2c(n1)OC(c1ccccn1)Nc1ccc(Br)cc1-2 (centres undefined)	22	-10
COc1ccc(Cl)cc1NC(=O)CSc1nc2c(c(=O)n1-c1ccc(C)cc1)SCC2	1	-7
CCC[C@H]1[C@@H](NC(=O)c2ccc(Cl)c(C(F)(F)F)c2)CC[C@@]23CCCN2C(=O)CCC[C@@H]13	96*	3
COc1cccc(C(=O)N2CCC(Nc3cccnc3)C2)c1 (centres undefined)	-3	-5
COc1ccccc1CNC(=O)c1cc2n(n1)CCCN(Cc1ccccc1)C2=O	-1	0
COc1ccc(C=C2Oc3cc(OC(=O)C(C)C)ccc3C2=O)cc1OC	62*	-5
SMILES	mHTT-CaM PPI inh	Pf apPOL inh
COc1ccc(Oc2ccc(C(F)(F)F)cc2NC(=O)c2ccc(OC)cc2)cc1	/	21
CCCC(=O)NC(c1cccc([N+](=O)[O-])c1)c1ccc2cccnc2c1O (centres undefined)	99*	-4
O=C(c1nn2c(c1Cl)NC(c1ccccc1)CC2C(F)(F)F)N1CCCCC1 (centres undefined)	14	-1
CCC1=NN(C(=O)c2ccc(Cl)cc2)C(O)(C(F)(F)F)C1 (centres undefined)	8	94*
Cc1c(C=Nc2c(C)n(C)n(-c3ccccc3)c2=O)c(=O)n2c([nH]c3ccccc32)c1C#N	-8	5
Cc1ccc(S(=O)(=O)N2CCC(=O)N([C@H](COCc3ccc(C(F)(F)F)cc3)C(C)C)CC2)cc1	30	-3
CCCCN1C(=O)c2ccc(C(=O)Nc3nccs3)cc2C1=O	-3	-11
COc1ccc(S(=O)(=O)N2CCC(c3noc(-c4ccc(Cl)cc4)n3)CC2)cc1	-9	-15
COc1ccc(N2C(c3cc(OC)cc(OC)c3)=Cc3ccccc3C2CC(C)=O)cc1 (centres undefined)	-28	-3
COc1cc(OC)c2c(c1C(CCN1CCOCC1)c1ccc(N(C)C)cc1)OC(=O)CC2c1ccc(N(C)C)cc1 (centres undefined)	100*	-6
CCOc1ccc(C(=O)N2CCN=C2N2CCC(C)CC2)cc1	4	-6
CN(CC(=O)N1CCc2ccccc21)S(=O)(=O)c1ccc2[nH]c3c(c2c1)CCCC3	5	-2
CCN(CC)c1ncc2c(n1)CCC(C(=O)Nc1ccc(OC)c(F)c1)C2 (centres undefined)	5	-4
CC(=O)c1cccc(NC(=O)CSc2cc(-c3ccccn3)nc(C)n2)c1	-8	-10
Cc1ccc(CNC(=O)c2cc(NC(=O)C(C)C)cc3nc(C)ccc23)cc1	19	28
Cc1nc2nc(SCC(=O)NCC3CCCO3)nn2c(C)c1Cc1ccccc1Cl (centres undefined)	15	2
Cc1cc2c(c(=O)[nH]1)C(=O)O/C2=C\c1ccc(C)o1	69*	-3

Assay outcomes deposited in PubChem by University of Kansas High Throughput Screening Laboratory.
